We go through 51 compounds from ChEMBL document CHEMBL3988442, “University of Dundee, Small-Polar-MMV Screening Library” (2021).

Screen size: about 38,000 compounds; about 1,200 (3.2%) showed an effect of 50% or more. The median lay at about -58%. What follows is part of a selection rich in strong results, with near analogues and random picks from the rest.

In this experiment the test system is Plasmodium falciparum. Description: Calibr Malaria Delayed Death Assay SOP. The settings on record: concentration 4.99e-06 (unit not given; other assays of the set use mol/L). The format is functional, organism-based. The arrangement: scale not given: in the data most compounds retested in dose-response had high values.
Consider `CCC[C@H]1CN(Cc2cscn2)C[C@@H]1NC(=O)C1(COC)CCC1`, for which the “Percent Effect” value was -24.11%. Take `COc1ccccc1C(C)(C)NCc1ccc(C)o1`: the “Percent Effect” value came to 77.27%. Regarding `CC(C)N1C(=O)C2(CCN(C)CC2)c2cc(F)ccc21.Cl`, the “Percent Effect” value is given as -16.08%. Turning to `O=c1c(CN2CCCCCC2)coc(O)c1CN1CCOCC1`, the “Percent Effect” value is -41.33%. On to `CCCNC(=O)c1cccc(CNCc2csc(C(C)(C)C)n2)c1`, for which the “Percent Effect” value was 23.22%.

As to `Cc1n[nH]cc1CNCC1(c2ccccc2Cl)CCOCC1`, the “Percent Effect” value was 55.9%. Regarding `Cc1cccc(N2CCN(CCCNC(=O)c3cn[nH]c3C)CC2)c1`, the “Percent Effect” value is -117.5%.

`Cn1ccnc1CN1CCN(CC(=O)NCc2ccccc2F)CC1`: the “Percent Effect” value is -19.05%.

Consider `Cc1cc(N2CCCN(CCc3ccccc3)CC2)ccn1`, for which the “Percent Effect” value came to 86.4%. Turning to `O=C1CC2(CCCC2)CC(=O)N1Cc1nc2ncccn2n1`, the “Percent Effect” value is -57.36%. For the compound `CC(C)CN1C(=O)C2(CCN(Cc3ccsc3)C2)c2ccccc21.O=C(O)C(F)(F)F` (stereo unspecified), the “Percent Effect” value is on record as -33.32%.

Take `CC(C)COCCCNC(=O)c1cccnc1N1CCOCC1`: the “Percent Effect” value is given as -144.5%. With `O=c1[nH]nc2c(S(=O)(=O)N3CCOCC3)cccn12`, the “Percent Effect” value is reported as -183.8%.

In the case of `CCn1nnc2c1C(COCCN(C)C)CN(Cc1ccco1)C2.O=C(O)C(F)(F)F.O=C(O)C(F)(F)F` (stereo unspecified), the “Percent Effect” value was -73.97%. As for `Cc1cccc(C)c1OC1CN(C(=O)C2CC(=O)N(C(C)(C)C)C2)C1` (stereo unspecified), the “Percent Effect” value is -9.651%.

Regarding `COc1ccc(OCCN(C)CCCn2cnc3c(N)ncnc32)cc1`, the “Percent Effect” value is -97.62%. The value for `CN(Cc1cccs1)c1cc(N2CCCC2CO)ncn1` (stereo unspecified) was -120.2%. `O=S(=O)(CCCN1CCCC1Cn1cncn1)c1ccccc1` (stereo unspecified): the “Percent Effect” value is -135.1%. For `CSCc1cc(F)ccc1CNCc1cccc(O)c1`, the “Percent Effect” value came out at 72.86%.

Consider `CN1CC(=O)N(c2ccccc2)CC12CCN(C(=O)CC1CC1)C2.O=C(O)C(F)(F)F` (stereo unspecified), for which the “Percent Effect” value was -38.66%. Regarding `CC(C)CN1C[C@H]2N(c3ncccn3)CCC[C@@]2(C(=O)NCC2CC2)C1`, the “Percent Effect” value was -72.47%.

As for `Fc1cccc(N2CCCC3(CN(Cc4cccnc4)CCO3)C2)c1.O=C(O)C(F)(F)F.O=C(O)C(F)(F)F.O=C(O)C(F)(F)F` (stereo unspecified), the “Percent Effect” value is on record as 64.23%. The value for `Fc1ccc(CN2CCCC(Cn3cncn3)C2)c2ncccc12` (stereo unspecified) was -5.261%. Then `CCOc1cccc(CNc2ccccc2OC)c1O`, with -50.26%. On to `CSc1nc2ncc3c(=O)n(CCN4CCCCC4)ccc3n2n1`, for which the “Percent Effect” value is -81.14%. Then `COCCC(=O)N1CCC2(CCN(Cc3ccc(C)cc3)CC2)C1.O=C(O)C(F)(F)F`, with -50.1%; and `O=C(O)C(F)(F)F.O=C(O)C(F)(F)F.O=C(O)C(F)(F)F.c1cncc(CN2CCC3(COCCN(C4CCOCC4)C3)C2)c1` (stereo unspecified), with -45.9%; and `CCc1nnc(SCc2cc(=O)n3c4c(sc3n2)CCCC4)[nH]1`, with -134.4%. Consider `Cn1ncnc1CNc1ccccc1C(=O)NC(C)(C)C`, for which the “Percent Effect” value was -77.77%. The value for `CCN(CC1CN(Cc2ncc(C)o2)CCO1)c1cccnn1` (stereo unspecified) was -35.01%; that for `CC(C)c1ccc(S(=O)(=O)Cc2nc(N)nc(N(C)C)n2)cc1` was -42.62%. `O=C(NCCCn1ccnc1)c1cccnc1OCC(F)(F)F`: the “Percent Effect” value was -158.9%.

For the compound `O=C1NCC(C(=O)Nc2ncc(Cc3ccc(F)cc3F)s2)N1` (stereo unspecified), the “Percent Effect” value was -63.93%. Turning to `c1coc(CN2CCc3ncnc(C4CCOC4)c3CC2)c1` (stereo unspecified), the “Percent Effect” value is recorded as -48.34%. In the case of `CO[C@H]1CNC[C@@H]1NC(=O)c1cc(C)nc2c(C)c(C)ccc12`, the “Percent Effect” value was -1.359%. Take `CCCn1c(N2CCCC(C)C2)nc2c(C)nn(C)c2c1=O` (stereo unspecified): the “Percent Effect” value was -32.41%. For the compound `CC(C)(C)C(=O)NCCNCc1ccc(Cl)c2cccnc12`, the “Percent Effect” value was determined as 76.99%.

With `Cc1nc(CN(C)C2CCN(CC3CCOCC3)C2)no1` (stereo unspecified), the “Percent Effect” value is reported as -100.7%. With `Cc1csc(CNC(=O)N2CCN(Cc3ccco3)CC2)n1`, the “Percent Effect” value is -96.64%. Then `CCOc1ncccc1C(=O)N1CCCC1Cn1cc(C)cn1` (stereo unspecified), with -83.81%; and `COCC(=O)N1C[C@H](N(C)Cc2cncnc2)[C@H]2OCCC[C@H]21`, with -24%; and `Cc1cc(N(C)CC2COc3ccccc3O2)nc(N)n1` (stereo unspecified), with 46.69%. For `CN1CCN(C(CNC(=O)c2ccc(Cl)cc2F)c2cccs2)CC1` (stereo unspecified), the “Percent Effect” value was 51.8%. The value for `CN1CCC2(CC1)C(=O)N(c1cccnc1)c1ccc(F)cc12.Cl` was 58.26%; that for `Cc1cccnc1CC(C)Nc1ncc(C)c(N(C)C)n1` (stereo unspecified) was 44.79%; that for `O=C(NCCc1csc(-c2ncccn2)n1)c1cnn2c1CCCC2` was -31.93%. Consider `Cc1nn(C)c(Cl)c1C1CCCN1C(=O)c1cccn1C` (stereo unspecified), for which the “Percent Effect” value is reported as -34.06%. Regarding `Cc1cnn(CCNCc2ccc(F)cc2Cl)c1`, the “Percent Effect” value is reported as -82.03%. For the compound `Oc1ccc(N2CCC(Cc3ccccc3)CC2)nn1`, the “Percent Effect” value is -73.68%. For the compound `CC(=O)Nc1ccc(CNc2cccc(CS(C)(=O)=O)c2)cc1`, the “Percent Effect” value is -47.89%. On to `COCC(=O)N1CCC2(COCc3c(C)nc(N(C)C)nc32)C1` (stereo unspecified), for which the “Percent Effect” value is -113.3%.
